Measurements taken from PubChem BioAssay (NCATS).
Where “and” joins values, the source holds several entries; their conditions need not be identical. Equal entries are not always repeated. Values without a mark were called inactive. Records with an inconclusive call do not appear. Entries that show only a call come without a potency. Calls of active or inactive are those of the source. Unless noted, the call rests on the fitted dose curve; in most records, active means well fitted curve in the direction sought with a large enough effect; inconclusive means small, poorly fitted or top-dose-only effect, or another doubt; inactive means no such curve, though single readings can be large; an effect the other way counts as inactive or inconclusive.

Assays:
[1] = Cell Viability - LYMP2-005 (AID 967); further: potency means the concentration at half of the fitted maximal effect
Procedure, shortened: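 Steps: seed 2500 LYMP2-005 cells/well, incubate 5 h at 37 C, add compound, incubate 24 h at 37 C, add CellTiter-Glo, wait 30 min at RT, read luminescence. Concentration-response data fitted to Hill equation for AC50.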

[2] = Cell Viability - LYMP2-011 (AID 969); further: nearly all actives have a fitted effect of over 60% in size; further: potency means the concentration at half of the fitted maximal effect
Procedure, shortened: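 Human lymphoblastoid cells (2500/well) were plated in complete medium, preincubated 5 hr at 37 C, then exposed to compounds for 24 hr at 37 C. Intracellular ATP was read by CellTiter-Glo luminescence, and AC50 came from Hill-equation concentration-response fits.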

[3] = Cell Viability - LYMP2-015 (AID 971); further: nearly all actives have a fitted effect of over 55% in size; further: potency means the concentration at half of the fitted maximal effect
Procedure, shortened: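 Human lymphoblastoid cells (2500/well) in complete medium were preincubated 5 hr at 37 C, then compound-treated 24 hr at 37 C. Intracellular ATP was read by CellTiter-Glo luminescence after 30 min at room temperature; AC50 came from Hill-equation concentration-response fits.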

[4] = Cell Viability - LYMP2-021 (AID 974);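 further: compound exposure lasts 24 hours at 37 °C; nearly all actives have a fitted effect of over 55% in size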; further: potency means the concentration at half of the fitted maximal effect
Procedure, shortened: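 Human lymphoblastoid cells (2500/well) were preincubated 5 hr at 37 C, then exposed to compounds for 24 hr at 37 C in complete medium. Intracellular ATP was read by CellTiter-Glo luminescence; AC50 came from Hill-equation fits of concentration-response data.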

[5] = Cell Viability - LYMP2-023 (AID 975); further: nearly all actives have a fitted effect of over 55% in size; further: potency means the concentration at half of the fitted maximal effect
Procedure, shortened: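 Human lymphoblastoid cells (2500/well) were preincubated 5 hr at 37 C, then exposed to compounds for 24 hr at 37 C in complete medium. Cellular ATP was read by CellTiter-Glo luminescence, and AC50 came from Hill-equation fits.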

[6] = Cell Viability - LYMP2-002 (AID 977); further: potency means the concentration at half of the fitted maximal effect
Procedure, shortened: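 Luminescent ATP readout (CellTiter-Glo, 30 min room temperature) after 24 h compound exposure at 37 C of a human lymphoblastoid line, 2500 cells/well. AC50 values derived by standard Hill fitting of qHTS concentration-response data.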

[7] = Cell Viability - LYMP2-020 (AID 986); further: nearly all actives have a fitted effect of over 55% in size; further: potency means the concentration at half of the fitted maximal effect
Procedure, shortened: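 Human lymphoblastoid cells, 2500/well, were pre-incubated 5 hr at 37 C, then exposed to compounds for 24 hr at 37 C in complete medium. Intracellular ATP was read by CellTiter-Glo luminescence, and AC50 was derived by Hill fitting of concentration-response data.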

[8] = Cell Viability - LYMP1-002 - Assay at 24 hr (AID 993); further: potency means the concentration at half of the fitted maximal effect
Procedure, shortened: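 Human lymphoblastoid LYMP1-002 cells, 2500/well in complete medium, were treated with compounds for 24 h at 37 C; intracellular ATP was read by CellTiter-Glo luminescence. AC50 values came from Hill-equation fits of qHTS concentration-response data.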

[9] = biological target: Peroxisome proliferator-activated receptor delta (Homo sapiens) (UniProt Q03181); test: qHTS assay for small molecule agonists of peroxisome proliferator-activated receptor delta signaling (AID 588534; calls by dose curve)
Procedure, shortened: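 Cell-based beta-lactamase reporter assay run in agonist mode: cells seeded and incubated 5 hrs at 37 C, compounds added and incubated 18 hrs at 37 C. CCF4 dye fluorescence read after 2 hrs at RT; EC50 and efficacy from Hill fits.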

[10] = qHTS assay for small molecule agonists of the antioxidant response element (ARE) signaling pathway (AID 651741; active means well fitted activation curve with a large enough effect in the signal ratio; the % refers to the signal ratio; further: potency means the concentration at half of the fitted maximal effect)
Procedure, shortened: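 ARE-bla HepG2 cells (beta-lactamase reporter under ARE control) were plated at 2,000 cells/well, preincubated 5 h at 37 C/5% CO2, then treated with DMSO-dissolved compounds for 16 h at 37 C; LiveBLAzer B/G FRET substrate added, fluorescence read after 2 h at room temperature.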

[11] = qHTS assay for small molecule activators of the nuclear factor-kappa B (NF-kB) signaling pathway (AID 651749; active means well fitted activation curve with a large enough effect in the signal ratio; the % refers to the signal ratio; further: series mostly up to about 77 µM); details: NF-kB-bla ME-180 cells, beta-lactamase FRET ratio, 16 h; hits give high values
Procedure, shortened: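 ME-180 cells stably carrying a beta-lactamase reporter under an NF-kB response element were exposed to compound or DMSO vehicle for 16 hr at 37C, 5% CO2. Pathway activation was read by FRET, since reporter expression disrupts FRET.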

[12] = Cell Viability - SK-N-SH (AID 435; calls by dose curve;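 further: potency means the concentration at half of the fitted maximal effect; compound exposure lasted 40 h at 37 °C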); details: SK-N-SH neuroblastoma cell viability qHTS
Procedure, shortened: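 CellTiter-Glo ATP luminescence, 20 min RT read; cells pre-plated 5 hr, compound 40 hr at 37 °C, 1500 cells/well, complete medium. Normalized DMSO = 0, 100 uM tamoxifen = 100% inhibition; Hill-fit AC50.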

[13] = Cell Viability - Renal Proximal Tubule (AID 545); further: nearly all actives have a fitted effect of over 40% in size
Procedure, shortened: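 Rat kidney proximal tubule cells, freshly isolated; 1000 cells/well, 5 hr settle, compound 40 hr 37 °C. CellTiter-Glo 20 min RT, luminescence read. AC50 by standard Hill fit.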

[14] = Cell Viability - LYMP2-013 (AID 970); further: nearly all actives have a fitted effect of over 55% in size; further: potency means the concentration at half of the fitted maximal effect
Procedure, shortened: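 Human lymphoblastoid cells, 2500/well, were preincubated 5 hr at 37 C, then treated with compounds for 24 hr at 37 C in complete medium. Intracellular ATP was read by CellTiter-Glo luminescence; AC50 from Hill-equation fits of concentration-response data.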

[15] = Cell Viability - LYMP2-010 (AID 981); further: nearly all actives have a fitted effect of over 55% in size; further: potency means the concentration at half of the fitted maximal effect
Procedure, shortened: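 Human lymphoblastoid LYMP2-010 cells (2500/well) were preincubated 5 hr at 37 C, then exposed to compounds for 24 hr at 37 C in complete medium. Intracellular ATP was measured by CellTiter-Glo luminescence after 30 min at room temperature; AC50 from Hill-fitted concentration-response.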

[16] = biological target: Retinoic acid receptor RXR-alpha (Homo sapiens) (UniProt P19793); test: qHTS assay for small molecule antagonists of retinoid X receptor alpha signaling (AID 588546; active means well fitted inhibition curve with a large enough effect in the signal ratio, with a control signal flat, not every such curve was filed as active; the % refers to the signal ratio;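 further: cells stimulated with 9-cis-retinoic acid as agonist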); details: HEK293T RXRa-UAS-bla, beta-lactamase ratio, antagonist mode
Procedure, shortened: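 Beta-lactamase reporter inhibition, read as CCF4 fluorescence ratio (ex 405, em 460/530 nm) after 2 h at RT. HEK293T UAS-bla cells, 2500/well, were stimulated with 9-cis-RA at 500 or 100 nM final alongside test compound for 18 h at 37 C.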

[17] = Cell Viability - HUV-EC-C (AID 542); further: nearly all actives have a fitted effect of over 35% in size
Procedure, shortened: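 HUV-EC-C normal human vascular endothelial cells, 1000 cells/well, pre-incubated 5 hr at 37 °C, then exposed to compounds for 40 hr at 37 °C in complete medium. Viability measured as intracellular ATP by CellTiter-Glo luminescence; AC50 from Hill fits.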

[18] = qHTS assay for small molecule antagonists of the retinoid-related orphan receptor gamma (ROR-gamma) signaling pathway - cell viability counter screen (AID 720652; active means well fitted curve in the direction sought with a large enough effect in the repeat runs; an effect the other way counts as inactive or inconclusive;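 further: CHO reporter cells with doxycycline-induced ROR-gamma expression; series mostly up to about 92 µM; compound exposure lasted 16 hr before ATP read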)
Procedure, shortened: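 Counter screen in CHO cells carrying TET-inducible ROR-gamma and an ROR response element-luciferase reporter; cells plated 5 hr, compound pinned, doxycycline added, then 16 hr at 37 C. Viability read as intracellular ATP by CellTiter-Glo luminescence.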

[19] = biological target: Nuclear receptor subfamily 1 group I member 2 (Rattus norvegicus) (UniProt Q9R1A7); test: qHTS assay for small molecule activators of the rat pregnane X receptor (rPXR) signaling pathway (AID 651751; call rule not given here); details: rPXR reporter cells, luciferase (One-Glo), 24 h
[20] = qHTS assay for small molecule activators of the human pregnane X receptor (PXR) signaling pathway (AID 720659; call rule not given here)

Peroxisome proliferator-activated receptor delta (Homo sapiens), sequence (Q03181 whole entry, looked up): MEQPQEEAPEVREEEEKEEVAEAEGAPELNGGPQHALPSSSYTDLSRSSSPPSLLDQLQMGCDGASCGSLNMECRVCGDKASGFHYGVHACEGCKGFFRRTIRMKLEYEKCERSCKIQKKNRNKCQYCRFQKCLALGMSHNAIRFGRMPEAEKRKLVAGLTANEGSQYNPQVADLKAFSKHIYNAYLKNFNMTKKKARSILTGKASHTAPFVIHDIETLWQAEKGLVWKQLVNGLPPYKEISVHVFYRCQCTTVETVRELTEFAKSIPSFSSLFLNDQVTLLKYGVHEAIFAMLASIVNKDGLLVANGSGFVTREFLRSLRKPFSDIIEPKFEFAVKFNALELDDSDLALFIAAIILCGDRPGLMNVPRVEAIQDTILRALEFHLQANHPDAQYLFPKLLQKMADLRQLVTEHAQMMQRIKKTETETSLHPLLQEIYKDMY
Nuclear receptor subfamily 1 group I member 2 (Rattus norvegicus), sequence (Q9R1A7 whole entry, looked up): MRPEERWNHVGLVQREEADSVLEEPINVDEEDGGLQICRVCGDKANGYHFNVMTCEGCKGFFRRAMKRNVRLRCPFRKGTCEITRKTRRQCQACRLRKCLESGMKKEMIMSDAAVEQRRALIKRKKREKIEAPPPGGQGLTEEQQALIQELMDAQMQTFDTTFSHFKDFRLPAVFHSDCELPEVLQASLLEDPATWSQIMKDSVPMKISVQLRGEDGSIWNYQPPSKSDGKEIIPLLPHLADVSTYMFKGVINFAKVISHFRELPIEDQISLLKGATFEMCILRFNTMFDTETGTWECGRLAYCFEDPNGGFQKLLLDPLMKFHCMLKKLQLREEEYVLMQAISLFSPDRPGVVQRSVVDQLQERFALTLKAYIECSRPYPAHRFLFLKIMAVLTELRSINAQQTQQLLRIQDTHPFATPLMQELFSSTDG
Retinoic acid receptor RXR-alpha (Homo sapiens), sequence (P19793 whole entry, looked up): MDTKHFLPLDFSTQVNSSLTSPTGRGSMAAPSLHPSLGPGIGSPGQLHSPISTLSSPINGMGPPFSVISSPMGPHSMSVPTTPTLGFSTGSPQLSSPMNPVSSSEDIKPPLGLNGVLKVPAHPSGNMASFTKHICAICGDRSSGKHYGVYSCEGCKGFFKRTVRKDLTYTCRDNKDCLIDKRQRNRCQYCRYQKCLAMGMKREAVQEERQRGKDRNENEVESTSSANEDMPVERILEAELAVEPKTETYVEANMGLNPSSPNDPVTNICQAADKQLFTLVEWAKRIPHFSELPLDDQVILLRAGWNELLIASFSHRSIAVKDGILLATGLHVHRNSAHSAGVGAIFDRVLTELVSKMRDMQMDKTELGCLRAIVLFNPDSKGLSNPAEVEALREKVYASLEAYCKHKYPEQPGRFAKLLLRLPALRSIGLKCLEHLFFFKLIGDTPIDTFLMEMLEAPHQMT

Structure (SMILES)	Potency [1]	Potency [2]	Potency [3]	Potency [4]	Potency [5]	Potency [6]	Potency [7]	Potency [8]	outcome [9]	Potency [10]	activation [11]	Potency [12] [µM]	outcome [13]	Potency [14]	Potency [15]	max response [16]	Potency [17]	Potency [18]	max response [19]	outcome [20]
Cc1cc(N=Nc2ccccc2C)ccc1N	inactive	inactive	inactive	inactive	inactive	inactive	inactive	inactive	inactive	1.88 µM (active) and 4.86 µM (active)	-0.0756% and -0.721%									
Cc1ccc2c(c1N)C(=O)c1ccccc1C2=O	inactive		inactive	inactive		inactive	inactive		inactive	21.1 µM (active) and 17.2 µM (active)	0.359% and 2.04%	> 92	inactive	inactive	inactive	9.57% and -23.7%				
Cc1cnc[nH]1	inactive	inactive	inactive	inactive		inactive	inactive	inactive	inactive	inactive	-0.55%		inactive		inactive	4.17%	inactive	inactive	-5.24%	inactive
CCCCCCCCCCCCCl	inactive	inactive	inactive	inactive	inactive		inactive	inactive	inactive				inactive	inactive	inactive	-4.83%	inactive	inactive	3.36%	inactive
Nc1ccc([N+](=O)[O-])cc1N		inactive	inactive	inactive	inactive	inactive	inactive	inactive	inactive	3.76 µM (active) and 2.73 µM (active)		> 92	inactive			-24.9% and -14.3%	inactive	inactive	-5.6% and -2.56%	
Oc1c(Cl)c(Cl)cc(Cl)c1Cl		inactive	inactive	inactive	inactive	inactive	inactive	inactive	inactive	66.8 µM (active)				inactive	inactive	-10.3%	inactive		-8.76%	inactive
Nc1c(Br)cc([N+](=O)[O-])cc1[N+](=O)[O-]	inactive	inactive	inactive	inactive	inactive	inactive	inactive	inactive	inactive	37.6 µM (active)	-0.945%	> 92	inactive	inactive				inactive	14.9%	inactive
COC(C)(C)C	inactive		inactive	inactive	inactive			inactive	inactive	inactive	1.85%	> 92		inactive	inactive		inactive	inactive	3.77%	inactive
O=[N+]([O-])c1ccccc1CCl	inactive				inactive	inactive		inactive	inactive		0.905%	> 92	inactive			-4.02%	inactive		5.58%	inactive
Cc1cc(C)cc(OP(=O)(Oc2cc(C)cc(C)c2)Oc2cc(C)cc(C)c2)c1	inactive	inactive	inactive	inactive	inactive	inactive	inactive	inactive				> 92	inactive		inactive		inactive			
CN1CSC(=S)N(C)C1	31.6 µM (active)	39.8 µM (active)	31.6 µM (active)	39.8 µM (active)	39.8 µM (active)	31.6 µM (active)	39.8 µM (active)	39.8 µM (active)	inactive	42.2 µM (active) and 27.3 µM (active)	-0.197% and -1.34%		inactive	39.8 µM (active)	20 µM (active)	-34.7%	inactive		-10.5% and -8.21%	
ClCc1ccccn1	inactive	inactive	inactive		inactive	inactive	inactive	inactive	inactive	inactive		> 92	inactive	inactive	inactive			inactive	2.99% and 8.15%	inactive
CC(C)(OOC(C)(C)c1ccccc1)c1ccccc1	inactive	inactive	inactive	inactive	inactive	inactive	inactive	inactive	inactive	inactive	0.182% and -0.836%	> 92	inactive	inactive			inactive	inactive	-3.9% and 4.2%	
Nc1cccc2ccccc12					inactive	inactive	inactive		inactive			> 92	inactive		inactive		inactive	inactive		
CCN(N=O)C(N)=O	inactive	inactive	inactive		inactive	inactive	inactive	inactive	inactive		-1.14%	> 92	inactive	inactive	inactive	-5.46%	inactive	inactive		inactive
COc1cc(-c2ccc(N)c(OC)c2)ccc1N	inactive	inactive	inactive	inactive	inactive		inactive	inactive	inactive	1.06 µM (active) and 2.17 µM (active)	0.354% and 3.2% and 2.92%	> 92	inactive	inactive	inactive	-9.81% and -21.9%	inactive		3.75% and 3.76% and 11%	
